# Assay outcomes as filed in PubChem.
# ELG1 DNA repair = qHTS screen for small molecules that inhibit ELG1-dependent DNA repair in human embryonic kidney (HEK293T) cells expressing luciferase-tagged ELG1; Potency, µM (titrated, usually from 46.1 µM), for the others: top-dose activity change, negative = inhibition, most hits filed as inhibitors; HEK293T ELG1-luciferase reporter, luminescence, 16 h; DNA damage induced by 5-fluorouridine; 2.3% of 330,000 active; also: potency is read from the fitted curve at half-maximal effect; nearly all actives have a fitted effect of over 55% in size
#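 Step one: seed 2,000 cells per well. Step two: pin-transfer compound or DMSO alongside 5-fluorouridine. Step three: incubate 16 hr, 37 °C, 5% CO2. Step four: add ONE-Glo, wait 30 min, read luminescence.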
# VP16 counter = VP16 counterscreen qHTS for inhibitors of ROR gamma transcriptional activity | Drosophila S2 Gal4-VP16 UAS-luciferase, luminescence, 20 h | Potency, µM (series often up to 53.6 µM), for inactives: at the highest dose activity, negative = inhibition, usual class: inhibitors | 3.5% of 310,000 active;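 also: Gal4-VP16 expression switched on by copper sulfate through the metallothionein promoter; potency is read from the fitted curve at half-maximal effect; nearly all actives have a fitted effect of over 50% in size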
# RORgamma inh = qHTS for inhibitors of ROR gamma transcriptional activity | Nuclear receptor ROR-gamma (Mus musculus), P51450 | Drosophila S2 Gal4-RORgamma UAS-luciferase reporter, 20 h | Potency, µM (highest dose often 53.6 µM), for the others: at the highest dose activity change, negative = inhibition, most hits filed as inhibitors | 5.4% of 310,000 active | AID 2551, 2010; also: potency is read from the fitted curve at half-maximal effect; nearly all actives have a fitted effect of over 60% in size
#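 Luminescence from a UAS-regulated Photinus luciferase reporter in stably transfected Drosophila Schneider cells is measured; decreased signal marks ROR gamma inhibition. Fusion expression is induced by 700 uM copper sulfate for 20 hr.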
# FBPA coupling cs = qHTS Assay for Inhibitors of Fructose-1,6-bisphosphate Aldolase from Giardia Lamblia: Coupling assay counterscreen; 0.67% of 290,000 active; activity change, negative = inhibition, % at 58.2 µM, hits read low; AID 2472, 2010; coupling enzyme system counterscreen, AmpLite Red fluorescence; in the data active = activity change below about -30%
#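 Activity here indicates interference with the coupling reaction, not aldolase inhibition. Compounds at 57.5 uM final met coupling enzymes for 10 min at RT; substrate and AmpLite Red detection followed, with a 525/598 nm fluorescence read after 20 min.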
# TSHR antag = Antagonists of the Thyroid Stimulating Hormone Receptor: HTS campaign; Thyrotropin receptor (Homo sapiens), P16473; TSHR-expressing cells, TSH-stimulated cAMP HTRF, 2 h; stronger effect = lower value; activity change, negative = inhibition, % at 11.5 µM; 0.2% of 330,000 active;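 active = activity change below a set negative limit, meaning inhibition stronger than a set level, cut at about -70% in these data; inconclusive = activity change between two set negative limits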
# Target sequence (P16473 whole entry, looked up): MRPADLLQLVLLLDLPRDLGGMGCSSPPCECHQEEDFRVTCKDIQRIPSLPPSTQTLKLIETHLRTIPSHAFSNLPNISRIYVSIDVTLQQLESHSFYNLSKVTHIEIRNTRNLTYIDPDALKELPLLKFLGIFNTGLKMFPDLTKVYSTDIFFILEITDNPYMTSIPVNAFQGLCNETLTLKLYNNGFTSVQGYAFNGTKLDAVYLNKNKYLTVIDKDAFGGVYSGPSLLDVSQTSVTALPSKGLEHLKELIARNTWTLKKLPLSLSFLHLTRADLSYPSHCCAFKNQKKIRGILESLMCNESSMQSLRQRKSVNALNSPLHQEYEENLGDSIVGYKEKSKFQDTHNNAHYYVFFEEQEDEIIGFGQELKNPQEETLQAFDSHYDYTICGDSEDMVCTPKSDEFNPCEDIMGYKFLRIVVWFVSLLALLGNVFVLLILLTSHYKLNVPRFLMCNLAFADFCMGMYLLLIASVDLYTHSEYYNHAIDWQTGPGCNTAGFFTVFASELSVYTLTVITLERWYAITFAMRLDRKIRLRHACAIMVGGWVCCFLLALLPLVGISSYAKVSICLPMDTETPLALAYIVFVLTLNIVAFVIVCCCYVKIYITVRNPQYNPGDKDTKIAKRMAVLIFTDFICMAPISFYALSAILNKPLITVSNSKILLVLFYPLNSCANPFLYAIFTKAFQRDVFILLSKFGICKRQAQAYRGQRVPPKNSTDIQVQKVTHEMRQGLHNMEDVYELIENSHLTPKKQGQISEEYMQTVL
#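 Read-out is FRET at 665 nm (cryptate excitation 337 nm) from a cryptate-tagged anti-cAMP antibody, competed by cell cAMP against cAMP-d2. Compounds are tested on freshly harvested TSHR cells challenged with 4nM TSH (EC80) for 2 hours at 37 deg C.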
# * hit, by the source's call; ? = inconclusive; . = no result shown; [ ] = another dose, or the depositor's remark. Rows were chosen to be rich in hits. Some 8% of all compounds tested hit in one or more screens of this group. Unless noted, calls follow the shape of the dose curve; as a rule, active = well fitted curve in the direction sought with a large enough effect; inconclusive = small, poorly fitted or top-dose-only effect, or another doubt; inactive = no such curve, though single readings can be large; an effect the other way counts as inactive or inconclusive. % is scaled to controls: 0 for no effect and ±100 for the full control effect.
SMILES,ELG1 DNA repair,VP16 counter,RORgamma inh,FBPA coupling cs,TSHR antag
CC1CCN(CC(=O)Nc2ccccc2C(=O)NC2CC2)CC1,14%,.,.,.,-5
Cc1ccc(Nc2nc(CSc3n[nH]c(N)n3)cs2)cc1,?,-13%,13µM*,1,-1
CC(/C=N/n1c(-c2cc(C)[nH]n2)n[nH]c1=S)=C\c1ccco1,?,-5%,20%,0,-32
N#Cc1ccc(Oc2cccc3cccnc23)c([N+](=O)[O-])c1,-1%,-14%,8%,-37*,-6
Cc1cccc(NC(=O)c2ccc(F)c(S(=O)(=O)NCc3ccco3)c2)c1,-2%,5%,26%,.,-11
CCc1ccc(NC(=O)CN2CCCN(S(=O)(=O)c3ccc(F)cc3)CC2)cc1,?,3%,?,1,-4
Cc1cc(C)nc(SCc2cn3c(C)cccc3n2)n1,8%,1%,?,3,-4
Cc1ccc(NC(=S)NC(=O)c2ccc(Br)o2)c(C)c1,?,?,2.2µM*,1,18
COc1ccccc1Nc1n[nH]c(=S)s1,?,5%,10µM*,0,7
O=C(Nc1nc(-c2ccccn2)cs1)c1ccc(Br)s1,-3%,1.3µM*,1.3µM*,-8,-17
Cc1csc(SCC(=O)c2cc(C)n(Cc3cccs3)c2C)n1,?,8.9µM*,6.3µM*,-1,-25
C=C1CCN(C(C(=O)NCc2ccc(Cl)c(Cl)c2)C(C)C)S(=O)(=O)c2ccccc21 (stereo unspecified),.,-3%,11%,3,.
O=C1Cc2ccccc2C(=O)N1Cc1ccccc1,-3%,-5%,1%,-43*,-8
S=C1NCN(C2CCCCC2)CN1c1ccccc1,-4%,?,22µM*,4,3
Nc1sc(-c2ccccc2)cc1-c1n[nH]c(=S)n1C1CCCCC1,21µM*,?,2.2µM*,0,-10
Cc1ccc(NC(=S)NC2CCN(Cc3ccccc3)CC2)cc1,-11%,?,13µM*,1,11
O=C(NCCc1ccc(O)cc1)c1ccc(Cl)cc1,?,?,1.6µM*,-5,-3
OCCC1CN(Cc2ccc3cccc(F)c3n2)CCN1Cc1ccccc1 (stereo unspecified),-2%,-8%,-10%,1,10
S=C(Nc1ccccc1)Nc1ccccc1-n1cccc1,1%,16µM*,4.5µM*,-1,11
O=C(Cn1cnc([N+](=O)[O-])n1)N/N=C/c1cc(Cl)ccc1O,?,?,7.1µM*,1,7
O=C(/C=C/c1ccccc1)NC(=S)Nc1ccc(N2CCOCC2)cc1,1%,3.2µM*,1µM*,-2,2
O=C(c1csnn1)N1CCC2(CCCN(c3ccccc3)C2)CC1,.,?,3%,2,.
C[C@H](CO)N1C[C@H](C)[C@@H](CN(C)S(=O)(=O)c2ccc(F)cc2)Oc2ccc(NC(=O)C3CCCCC3)cc2C1=O,-3%,.,.,.,-4
COc1cc(NC(=O)CN2c3ccccc3CC2C)cc(OC)c1OC (stereo unspecified),16µM*,0%,24%,9,2
Cc1csc2nc(SCC(=O)Nc3ccccc3F)[nH]c(=O)c12,-1%,2%,26%,.,8
Cc1cc(C)n(-c2nc(NCC(C)O)c3c4c(sc3n2)COC(C)(C)C4)n1 (stereo unspecified),15µM*,10µM*,3.2µM*,2,-12
O=C(c1cccc(F)c1)N1CCC2(CC1)CCN(c1ncccn1)CC2,.,-4%,19%,1,.
C/C(=N\NC(=O)c1cc(Br)ccc1O)c1cccc(NC(=O)c2ccccc2F)c1,?,1%,11µM*,.,-21
